# Inconclusive results are not listed. A call without a number means that no potency is given here. Active and inactive are the calls of the source. Unless noted, the call rests on the fitted dose curve; in most records, active means well fitted curve in the direction sought with a large enough effect in the repeat runs; inconclusive means weak or mixed curves; inactive means no such curve, though single readings can be large; an effect the other way counts as inactive or inconclusive.
# Assays:
# [1] = qHTS assay to identify small molecule agonists or antagonists of the thyroid stimulating hormone receptor (TSHR) signaling pathway - wild type cell line counter screen (AID 1259384; calls by dose curve)
# Summary of the method: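 Counter screen in untransfected Hek293: compounds (15-point titration, triplicate) plus phosphodiesterase inhibitor Ro20-1724 added after 18 h plating; 30 min RT. Intracellular cAMP via competitive d2/cryptate immunoassay, 1 h incubation.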
# [2] = target: Thyrotropin receptor (Homo sapiens) (UniProt P16473); assay: qHTS assay to identify small molecule antagonists of the thyroid stimulating hormone receptor (TSHR) signaling pathway (AID 1259385; calls by dose curve; further: nearly all actives have a fitted effect of over 20% in size)
# Chain of Thyrotropin receptor (Homo sapiens) (P16473 whole entry, looked up): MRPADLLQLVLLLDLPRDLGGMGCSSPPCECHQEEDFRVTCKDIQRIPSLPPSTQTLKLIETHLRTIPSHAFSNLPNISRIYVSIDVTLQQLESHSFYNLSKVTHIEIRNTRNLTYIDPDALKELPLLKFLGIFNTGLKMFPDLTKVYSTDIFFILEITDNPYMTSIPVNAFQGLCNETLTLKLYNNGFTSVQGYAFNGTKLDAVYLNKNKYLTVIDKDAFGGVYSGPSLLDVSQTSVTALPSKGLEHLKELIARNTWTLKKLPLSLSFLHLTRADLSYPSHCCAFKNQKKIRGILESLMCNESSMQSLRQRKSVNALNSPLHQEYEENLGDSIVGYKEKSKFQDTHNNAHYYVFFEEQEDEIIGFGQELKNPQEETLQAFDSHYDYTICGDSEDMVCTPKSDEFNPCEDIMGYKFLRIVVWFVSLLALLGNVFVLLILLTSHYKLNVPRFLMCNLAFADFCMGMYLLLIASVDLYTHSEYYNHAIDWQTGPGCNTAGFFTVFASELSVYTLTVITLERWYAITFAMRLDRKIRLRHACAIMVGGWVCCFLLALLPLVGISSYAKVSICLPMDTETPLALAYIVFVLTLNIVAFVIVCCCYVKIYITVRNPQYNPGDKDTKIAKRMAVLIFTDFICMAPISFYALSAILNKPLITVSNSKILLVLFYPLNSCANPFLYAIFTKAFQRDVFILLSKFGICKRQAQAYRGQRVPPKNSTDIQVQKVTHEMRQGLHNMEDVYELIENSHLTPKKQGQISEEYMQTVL
# Summary of the method: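 Antagonist mode: compound-treated TSHR-expressing HEK293 cells were stimulated with 1.5 ng/mL TSH (final) in presence of Ro20-1724 for 30 min at RT. HTRF cAMP detection after 1 h; each compound tested at 15 concentrations, triplicate.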
# [3] = qHTS assay to identify small molecule agonists of the estrogen receptor alpha (ER-alpha) signaling pathway in the presence of an antagonist - cell viability counter screen (AID 1259386);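 further: series mostly up to about 92 µM; cells exposed to compounds for 22 h at 37 °C before the viability read; nearly all actives have a fitted effect of over 30% in size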
# Summary of the method: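 Read-out: CellTiter-Fluor fluorescence after 1hr reagent incubation, measured in the same wells as the luciferase readout. VM7Luc4E2 cells were exposed to 15 compound concentrations with 10.0nM ICI-182,780 for 22hr at 37C.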
# [4] = target: Progesterone receptor (Homo sapiens) (UniProt P06401); assay: qHTS assay to identify small molecule agonists of the progesterone receptor (PR) signaling pathway (AID 1346784; calls by dose curve; further: nearly all actives have a fitted effect of over 30% in size)
# Chain of Progesterone receptor (Homo sapiens) (P06401 whole entry, looked up): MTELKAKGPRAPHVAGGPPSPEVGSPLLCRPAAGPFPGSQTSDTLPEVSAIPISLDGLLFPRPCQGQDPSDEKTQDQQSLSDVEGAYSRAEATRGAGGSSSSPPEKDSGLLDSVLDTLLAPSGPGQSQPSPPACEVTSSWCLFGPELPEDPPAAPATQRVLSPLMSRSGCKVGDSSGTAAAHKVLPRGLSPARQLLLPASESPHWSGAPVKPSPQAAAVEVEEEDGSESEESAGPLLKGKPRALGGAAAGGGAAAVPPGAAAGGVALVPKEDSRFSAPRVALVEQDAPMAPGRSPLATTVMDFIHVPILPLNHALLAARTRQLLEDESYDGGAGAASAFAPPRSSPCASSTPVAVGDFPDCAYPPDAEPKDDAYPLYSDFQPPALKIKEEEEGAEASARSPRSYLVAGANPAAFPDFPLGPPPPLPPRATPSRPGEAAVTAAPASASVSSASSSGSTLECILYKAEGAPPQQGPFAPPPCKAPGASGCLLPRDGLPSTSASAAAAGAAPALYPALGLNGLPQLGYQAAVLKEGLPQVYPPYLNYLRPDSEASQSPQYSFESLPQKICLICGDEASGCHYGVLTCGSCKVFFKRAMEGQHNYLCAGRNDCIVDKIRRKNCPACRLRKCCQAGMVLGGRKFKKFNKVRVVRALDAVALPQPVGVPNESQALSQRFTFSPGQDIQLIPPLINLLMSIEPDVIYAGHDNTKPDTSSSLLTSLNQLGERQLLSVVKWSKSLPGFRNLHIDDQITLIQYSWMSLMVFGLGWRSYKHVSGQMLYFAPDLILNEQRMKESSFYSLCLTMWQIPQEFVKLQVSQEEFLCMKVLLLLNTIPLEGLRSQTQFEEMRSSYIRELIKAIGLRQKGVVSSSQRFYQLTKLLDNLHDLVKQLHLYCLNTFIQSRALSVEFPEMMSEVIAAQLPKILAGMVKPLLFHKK
# Summary of the method: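 Cells (PR-UAS-bla HEK 293T, GripTite) were plated in assay medium containing 2% charcoal-stripped FBS and incubated 6 hr. Test compounds in DMSO were added for 16 hr at 37C. FRET substrate was then loaded for 2 hr at room temperature before fluorescence reading.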
# [5] = qHTS assay to identify small molecule antagonists of the progesterone receptor (PR) signaling pathway - cell viability counter screen (AID 1346798); further: series mostly up to about 92 µM; nearly all actives have a fitted effect of over 50% in size
# Summary of the method: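 Counter screen for cytotoxicity: viability of PR-UAS-bla HEK293T cells was measured with CellTiter-Glo luminescence following 16 hr compound exposure in the presence of R5020.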
# [6] = qHTS assay to identify small molecule agonists of the progesterone receptor (PR) signaling pathway - cell viability counter screen (AID 1346799; calls by dose curve; further: nearly all actives have a fitted effect of over 45% in size)
# Summary of the method: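 Cells (PR-UAS-bla HEK293T) are plated at 3,000/well in 2% charcoal-stripped FBS medium, rested 6 hr, dosed and incubated 16 hr at 37C. CellTiter-Glo is then added and luminescence measured after 30 min at room temperature.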
# [7] = qHTS assay to identify small molecule antagonists of the TGF-beta/Smad signaling pathway - cell viability counter screen (AID 1346824); further: nearly all actives have a fitted effect of over 50% in size
# Summary of the method: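 Cytotoxicity counter-screen run in the same wells as the beta-lactamase Smad reporter read: CellTiter-Glo luminescence after 30 min at room temperature. HEK 293T SBE-bla cells had 5 hr compound exposure at 37 C with TGF-beta1 (0.25 ng/mL stock).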
# [8] = qHTS assay to identify small molecule agonists of the TGF-beta/Smad signaling pathway - cell viability counter screen (AID 1346829); further: top concentration of the series differs between compounds; nearly all actives have a fitted effect of over 45% in size
# Summary of the method: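 HEK 293T SBE-bla line, 5 hr compound exposure at 37 C, multiplexed CellTiter-Glo viability read by luminescence.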
# [9] = qHTS assay to identify small molecule agonists of the TGF-beta/Smad signaling pathway (AID 1346859; active means well fitted activation curve with a large enough effect in the signal ratio in the repeat runs, not every such curve was filed as active; the % refers to the signal ratio; further: series mostly up to about 77 µM)
# Summary of the method: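 Reporter line: HEK 293T with stably integrated SBE-controlled beta-lactamase. Compound exposure lasts 5 hr at 37 C and 5% CO2; substrate loading follows for 2 hr at room temperature, with emission read at 460 and 530 nm.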
# [10] = Human pregnane X receptor (PXR) small molecule agonists, qHTS cell viability counter screen (AID 1346977); further: nearly all actives have a fitted effect of over 50% in size
# Summary of the method: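 Cytotoxicity counter screen run in the same wells as the PXR luciferase assay, using PXR-Luc HepG2 cells in charcoal-stripped serum medium. Viability: CellTiter-Fluor fluorescence after 24hr compound treatment.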
# [11] = Caspase-3/7 induction in HepG2 cells by small molecules, qHTS assay (AID 1346978); further: nearly all actives have a fitted effect of over 15% in size
# Summary of the method: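 Caspase-3/7 induction was measured by Caspase-Glo 3/7 luminescence (30 min, room temperature) after a 17 hr compound exposure of wild-type HepG2 cells seeded at 2,000 per well and pre-incubated 5 hr.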
# [12] = Caspase-3/7 induction in CHO-K1 cells by small molecules, qHTS cell viability counter screen (AID 1346979); further: nearly all actives have a fitted effect of over 35% in size
# Summary of the method: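 Cytotoxicity counter screen run in parallel with the caspase-3/7 assay: CHO-K1 cells, 16hr compound treatment at 37C, then CellTiter-Fluor for 1hr before fluorescence reading.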
# [13] = Caspase-3/7 induction in CHO-K1 cells by small molecules, qHTS assay (AID 1346980); further: nearly all actives have a fitted effect of over 15% in size
# Summary of the method: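 Luminescent Caspase-Glo 3/7 read (30min, room temperature) quantified apoptosis induction. Cells were wild-type CHO-K1, treated with compound for 17hr at 37 C and 5% CO2.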
# [14] = Caspase-3/7 induction in HepG2 cells by small molecules, qHTS cell viability counter screen (AID 1346981); further: series mostly up to about 92 µM; nearly all actives have a fitted effect of over 30% in size
# Summary of the method: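 Fluorescence read-out of live-cell protease activity (CellTiter-Fluor) after 1 hr with reagent. This was measured in the same wells as the caspase-3/7 luminescence, on HepG2 cells exposed to DMSO-dissolved compounds for 16 hr at 37 C.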
# [15] = target: Progesterone receptor (Homo sapiens) (UniProt P06401); assay: qHTS assay to identify small molecule antagonists of the progesterone receptor (PR) signaling pathway (AID 1346795; active means well fitted inhibition curve with a large enough effect in the signal ratio in the repeat runs, not every such curve was filed as active; the % refers to the signal ratio; further: potency means the concentration at half of the fitted maximal effect)
# Summary of the method: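 Antagonist mode: compounds tested against 1 nM (final) promegestone stimulation in HEK293T cells expressing PR-UAS-bla reporter, 16 hr at 37C, 5% CO2; beta-lactamase activity detected via B/G FRET substrate after 2 hr at room temperature.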
# [16] = target: Thyrotropin-releasing hormone receptor (Homo sapiens) (UniProt P34981); assay: qHTS assay to identify small molecule antagonists of the thyrotropin-releasing hormone receptor (TRHR) signaling pathway (AID 1346877; active means well fitted inhibition curve with a large enough effect in the repeat runs, not every such curve was filed as active; further: series mostly up to about 51 µM)
# Chain of Thyrotropin-releasing hormone receptor (Homo sapiens) (P34981 whole entry, looked up): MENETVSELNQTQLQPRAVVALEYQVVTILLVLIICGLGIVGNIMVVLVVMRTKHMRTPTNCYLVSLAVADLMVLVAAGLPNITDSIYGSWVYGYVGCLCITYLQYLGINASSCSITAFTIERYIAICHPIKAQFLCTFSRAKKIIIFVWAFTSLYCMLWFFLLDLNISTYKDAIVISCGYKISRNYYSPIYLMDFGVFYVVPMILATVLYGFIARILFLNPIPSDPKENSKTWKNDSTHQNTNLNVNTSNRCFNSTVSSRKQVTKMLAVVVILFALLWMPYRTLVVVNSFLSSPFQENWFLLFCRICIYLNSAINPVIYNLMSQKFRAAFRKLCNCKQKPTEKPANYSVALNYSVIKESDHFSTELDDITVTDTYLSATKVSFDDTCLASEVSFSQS
# Summary of the method: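 HEK293/TRHR cells, 18 h, 37 °C; Ca2+ dye 2 h; cpd 5 min RT; TRH 1 nM final; fluorescence read 3 min, 1 s intervals; 15 concs, triplicate.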
# [17] = target: Thyrotropin-releasing hormone receptor (Homo sapiens) (UniProt P34981); assay: qHTS assay to identify small molecule agonists of the thyrotropin-releasing hormone receptor (TRHR) signaling pathway (AID 1346891; calls by dose curve;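 further: HEK293 cells expressing TRHR with calcium dye readout; series mostly up to about 58 µM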)
# Summary of the method: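 Cells: TRHR-Hek293, seeded and incubated 18 h. Dye loading: 2 h at 37 °C. Compound added from DMSO stock by pin tool. Read-out: kinetic calcium fluorescence over 3 min.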
# [18] = target: Estrogen receptor (Homo sapiens) (UniProt P03372); assay: qHTS assay to identify small molecule agonists of the estrogen receptor alpha (ER-alpha) signaling pathway in the presence of an antagonist (AID 1259383; calls by dose curve; further: top concentration of the series differs between compounds; nearly all actives have a fitted effect of over 15% in size)
# Chain of Estrogen receptor (Homo sapiens) (P03372 whole entry, looked up): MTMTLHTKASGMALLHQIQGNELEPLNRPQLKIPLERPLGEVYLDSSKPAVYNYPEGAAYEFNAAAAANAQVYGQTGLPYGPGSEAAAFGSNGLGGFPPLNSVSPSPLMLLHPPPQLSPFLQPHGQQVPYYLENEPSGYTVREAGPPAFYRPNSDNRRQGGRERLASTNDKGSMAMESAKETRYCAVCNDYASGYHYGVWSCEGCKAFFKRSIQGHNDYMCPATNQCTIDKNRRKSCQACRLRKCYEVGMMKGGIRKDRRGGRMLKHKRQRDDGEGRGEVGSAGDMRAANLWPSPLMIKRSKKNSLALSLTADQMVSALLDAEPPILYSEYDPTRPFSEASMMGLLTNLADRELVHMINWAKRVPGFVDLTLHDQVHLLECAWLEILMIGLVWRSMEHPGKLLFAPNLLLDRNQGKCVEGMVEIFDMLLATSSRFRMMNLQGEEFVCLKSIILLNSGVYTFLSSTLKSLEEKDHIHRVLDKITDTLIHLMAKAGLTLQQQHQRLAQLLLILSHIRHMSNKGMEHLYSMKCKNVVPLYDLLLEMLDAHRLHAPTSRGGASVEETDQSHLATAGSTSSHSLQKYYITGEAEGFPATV
# Summary of the method: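 Luciferase luminescence (ONE-Glo, 30min at room temperature) measured in VM7Luc4E2 cells after 22hr compound exposure at 15 concentrations, with 10.0nM ICI-182,780 final present; cells express endogenous ER-alpha and carry four EREs upstream of luciferase.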
# [19] = qHTS assay to identify small molecule antagonists of the estrogen receptor beta (ER-beta) signaling pathway - cell viability counter screen (AID 1259382);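 further: HEK293T cells carrying ER-beta-UAS-bla reporter stimulated with estradiol; series mostly up to about 92 µM; nearly all actives have a fitted effect of over 55% in size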
# Summary of the method: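 Luminescent ATP read-out (CellTiter-Glo, 30 min, RT) taken in the same wells as the bla reporter assay. HEK293T ER-beta-UAS-bla cells in 2% charcoal-stripped FBS were exposed to compounds with 1nM E2 for 16 hr at 37C.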
Compound,outcome [1],outcome [2],Potency [3],Potency [4],Potency [5],Potency [6],outcome [7],outcome [8],outcome [9],Potency [10],outcome [11],Potency [12],outcome [13],Potency [14],Potency [15],outcome [16],outcome [17],outcome [18],outcome [19]
CCCCC/C=C/CC(=O)OC,inactive,inactive,inactive,inactive,inactive,inactive,inactive,inactive,inactive,inactive,inactive,inactive,inactive,inactive,,,,,
NS(=O)(=O)c1ccccc1OC(F)(F)F,,,inactive,inactive,inactive,inactive,inactive,inactive,inactive,inactive,inactive,inactive,inactive,inactive,inactive,inactive,inactive,,
CCCCCC(=O)OCC,inactive,inactive,inactive,inactive,inactive,inactive,inactive,inactive,inactive,inactive,inactive,inactive,inactive,inactive,inactive,inactive,inactive,inactive,
O=C(O)C(=O)Nc1cccc(-c2nn[nH]n2)c1,inactive,inactive,inactive,inactive,inactive,,inactive,inactive,inactive,inactive,inactive,inactive,inactive,inactive,inactive,,,,
CC1(N)CCC(C(C)(C)N)CC1 (stereo not given),inactive,inactive,inactive,,inactive,,inactive,inactive,inactive,inactive,inactive,inactive,inactive,inactive,inactive,inactive,inactive,,
C=CC(C)(O)CC/C=C(\C)CC (stereo not given),inactive,inactive,inactive,inactive,inactive,inactive,inactive,inactive,inactive,inactive,inactive,inactive,inactive,,inactive,inactive,inactive,inactive,
CC(C)COC(=O)/C=C/c1ccccc1,inactive,inactive,inactive,inactive,inactive,inactive,inactive,inactive,inactive,inactive,inactive,inactive,inactive,inactive,inactive,,,inactive,
CCC(C)(CCC(C)C)C(=O)[O-].CCC(C)(CCC(C)C)C(=O)[O-].[Zn+2] (stereo not given),,,inactive,inactive,,,,inactive,inactive,inactive,inactive,inactive,inactive,inactive,inactive,,,,inactive
CC(=O)c1ccc2c(c1)CCCC2,inactive,inactive,inactive,inactive,,inactive,inactive,inactive,inactive,inactive,inactive,inactive,inactive,inactive,inactive,,,inactive,
Oc1ccccc1Cc1ccccc1O,inactive,inactive,inactive,,,,inactive,inactive,inactive,inactive,inactive,inactive,inactive,inactive,27.3 µM (active),inactive,inactive,inactive,
CCCCCCCC[Si](OCC)(OCC)OCC,,,inactive,inactive,inactive,inactive,inactive,inactive,inactive,inactive,inactive,inactive,inactive,,inactive,inactive,inactive,,
C[C@H](CCC(=O)NCC(=O)O)[C@H]1CC[C@H]2[C@@H]3[C@H](O)C[C@@H]4C[C@H](O)CC[C@]4(C)[C@H]3C[C@H](O)[C@]12C,inactive,inactive,inactive,,inactive,inactive,inactive,inactive,inactive,inactive,inactive,inactive,inactive,inactive,inactive,inactive,inactive,,

# From PubChem BioAssay (Tox21)
